The structures appear in SMILES notation. Records with an inconclusive call do not appear. A call without a number means that no potency is given here. Active and inactive are the calls of the source. Unless noted, calls follow the shape of the dose curve; as a rule, active = well fitted cell-killing curve with a large enough effect in the repeat runs; inconclusive = weak or mixed curves, or effect the other way; inactive = flat fitted curve, though single readings scatter.

Thyrotropin-releasing hormone receptor (Homo sapiens), sequence (P34981 whole entry, looked up): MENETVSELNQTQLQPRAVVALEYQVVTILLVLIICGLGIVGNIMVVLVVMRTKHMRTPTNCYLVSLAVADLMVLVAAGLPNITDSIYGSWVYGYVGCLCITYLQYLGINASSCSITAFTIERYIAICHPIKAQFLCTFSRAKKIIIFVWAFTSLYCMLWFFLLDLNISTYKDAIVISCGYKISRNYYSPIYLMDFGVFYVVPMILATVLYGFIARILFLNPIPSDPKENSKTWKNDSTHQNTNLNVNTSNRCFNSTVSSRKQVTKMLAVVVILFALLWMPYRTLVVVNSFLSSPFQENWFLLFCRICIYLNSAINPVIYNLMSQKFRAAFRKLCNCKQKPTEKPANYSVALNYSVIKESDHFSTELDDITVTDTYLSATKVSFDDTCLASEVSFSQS

In the first test the target is Thyrotropin-releasing hormone receptor (Homo sapiens) (UniProt P34981). Briefly: qHTS assay to identify small molecule agonists of the thyrotropin-releasing hormone receptor (TRHR) signaling pathway (AID 1346891; calls by dose curve;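 also: HEK293 cells expressing TRHR with calcium dye readout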). The following applies: TRHR-HEK293 calcium fluorescence, agonist mode; series mostly up to 57.6 µM. The method, boiled down:
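HEK293/TRHR cells, 1500 per well, 18 h 37 °C; Ca dye 2 h 37 °C; pin-tool compound addition (agonist mode); kinetic fluorescence 3 min, 1 s reads; 15 concentrations, triplicate.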
(qHTS replaces the single test concentration by a dilution series.)
For `Cc1ccccc1N=C(N)N=C(N)N`, the Potency result is “inactive”.

For the molecule `FB(F)F`, the Potency result was “inactive”.

Take `CCCC(=O)O[C@]1(C(=O)CC)CC[C@H]2[C@@H]3CCC4=CC(=O)CC[C@]4(C)[C@H]3[C@@H](O)C[C@@]21C`: the Potency result was “inactive”.

For `CCO[Si](OCC)(OCC)c1ccccc1`, the Potency result was “inactive”.

As to `Cc1cccc(C)c1NC(=O)CC12CCCN1CCC2`, the Potency result is “inactive”.

For the molecule `O=S(=O)(O)c1cc(O)c(O)c(S(=O)(=O)O)c1`, the Potency entry is “inactive”.

As to `CC(C)C1CCC(O)CC1` (stereo unspecified), the Potency entry was “inactive”.

`CC1=NN(c2cc(S(=O)(=O)O)ccc2Cl)C(=O)C1N=Nc1ccccc1` (stereo unspecified): the Potency result is “inactive”.

Turning to `CC12CCC(C(=O)C1=O)C2(C)C` (stereo unspecified), the Potency entry is “inactive”.

With `C=CN1CCCCCC1=O`, the Potency result is “inactive”.

With `CCCCCCCCCCCCCCCCCCO`, the Potency entry was “inactive”.

With `CC(C)C(=O)OC(=O)C(C)C`, the Potency result is “inactive”.

For `[O-][n+]1cccc(CO)c1`, the Potency entry is “inactive”.

For the molecule `CCCCCC(=O)OCCc1ccccc1`, the Potency result is “inactive”.

`CC(=O)NC(=O)c1ccccc1O`: the Potency result is “inactive”.

As to `COc1cc(C(=O)OC(COCCC(C)C)CN2CCOCC2)cc(OC)c1OC` (stereo unspecified), the Potency entry was “inactive”.

Regarding `CO[Si](C)(OC)c1ccccc1`, the Potency result is “inactive”.

For the molecule `C=COC(=O)C(C)(CC)CCC(C)C` (stereo unspecified), the Potency entry is “inactive”.

In the case of `C=C[Si](OC(C)=O)(OC(C)=O)OC(C)=O`, the Potency entry is “inactive”.

On to `COc1c(N2CCNC(C)C2)c(F)cc2c(=O)c(C(=O)O)cn(C3CC3)c12` (stereo unspecified), for which the Potency entry is “inactive”.

As for `CC1(C)OC[C@@H](COC(=O)CCc2ccc(OC[C@@H](O)CNCCNC(=O)N3CCOCC3)cc2)O1`, the Potency result was “inactive”.

On to `C=CC(C)(CCC=C(C)C)OC(=O)CC` (stereo unspecified), for which the Potency entry is “inactive”.

`c1ccc(Cc2ccccc2)cc1`: the Potency result is “inactive”.

As to `CC(C)(C#N)Nc1nc(Cl)nc(NC2CC2)n1`, the Potency result was “inactive”.

With `C=C(C)C(=O)OCC1CCCO1` (stereo unspecified), the Potency result is “inactive”.

Consider `CC(=O)Nc1ccc(OCC(O)CNC(C)C)cc1` (stereo unspecified), for which the Potency entry is “inactive”.

Consider `CN(C)[C@@H]1C(=O)C(C(=O)NCN2CCCC2)=C(O)[C@@]2(O)C(=O)C3=C(O)c4c(O)cccc4[C@@](C)(O)C3C[C@@H]12` (stereo partly specified), for which the Potency entry is “inactive”.

With `COc1cc(C(=O)NCc2ccc(OCCN(C)C)cc2)cc(OC)c1OC`, the Potency result was “inactive”.

Turning to `CCCC(C)C(=O)OCC` (stereo unspecified), the Potency entry was “inactive”.

On to `CCCCOC(=O)CCC(C)=O`, for which the Potency entry was “inactive”.

`CC(C#N)(CCC(=O)O)N=NC(C)(C#N)CCC(=O)O` (stereo unspecified): the Potency entry is “inactive”.

In the case of `O=S(=O)(O)c1cccc2ccccc12`, the Potency result was “inactive”.

`CN(C)C(=O)Oc1cccc([N+](C)(C)C)c1`: the Potency entry was “inactive”.

Take `CC(=O)N[C@H]1[C@H]([C@H](O)[C@H](O)CO)OC(C(=O)O)=C[C@@H]1N=C(N)N`: the Potency result was “inactive”.

Consider `CCN[C@@H]1C[C@H](N)[C@@H](OC2OC(CN)=CCC2N)[C@H](O)[C@H]1O[C@H]1OC[C@](C)(O)[C@H](NC)[C@H]1O` (stereo partly specified), for which the activation was -0.947% [at 0.218 µM] (inactive).

`C=CC(=O)OCCCl`: the Potency entry is “inactive”.

Turning to `CCCc1nn(C)c2c(=O)[nH]c(-c3cc(S(=O)(=O)N4CCN(C)CC4)ccc3OCC)nc12`, the Potency entry was “inactive”.

On to `C[N+]12CCC(CC1)C(OC(=O)C(O)(c1ccccc1)c1ccccc1)C2` (stereo unspecified), for which the Potency result was “inactive”.

System in another test: not listed separately
Briefly: Human pregnane X receptor (PXR) small molecule agonists, qHTS cell viability counter screen (AID 1346977). Also: nearly all actives have a fitted effect of over 50% in size. Also: potency is read from the fitted curve at half-maximal effect. The following applies: PXR-Luc HepG2 viability, CellTiter-Fluor, 24 h; series mostly up to 92.4 µM. The method, boiled down:
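Fluorescence read-out (CellTiter-Fluor) of viability in PXR-Luc HepG2 cells, multiplexed with the luciferase agonist read. Compounds in DMSO added after 5hr plating; 24hr total exposure at 37C, 5% CO2.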
For `Cc1ccccc1N=C(N)N=C(N)N`, the Potency result is “inactive”.

Take `FB(F)F`: the Potency result is “inactive”.

Consider `CCCC(=O)O[C@]1(C(=O)CC)CC[C@H]2[C@@H]3CCC4=CC(=O)CC[C@]4(C)[C@H]3[C@@H](O)C[C@@]21C`, for which the Potency result was “inactive”.

As to `CCO[Si](OCC)(OCC)c1ccccc1`, the Potency entry was “inactive”.

With `Cc1cccc(C)c1NC(=O)CC12CCCN1CCC2`, the Potency result was “inactive”.

With `O=S(=O)(O)c1cc(O)c(O)c(S(=O)(=O)O)c1`, the Potency result was “inactive”.

Regarding `CC(C)C1CCC(O)CC1` (stereo unspecified), the Potency result is “inactive”.

Regarding `CC1=NN(c2cc(S(=O)(=O)O)ccc2Cl)C(=O)C1N=Nc1ccccc1` (stereo unspecified), the Potency is 61.1 µM (active).

With `CC12CCC(C(=O)C1=O)C2(C)C` (stereo unspecified), the Potency result is “inactive”.

Take `C=CN1CCCCCC1=O`: the Potency entry is “inactive”.

As for `CCCCCCCCCCCCCCCCCCO`, the Potency result is “inactive”.

Regarding `CC(C)C(=O)OC(=O)C(C)C`, the Potency result is “inactive”.

Regarding `[O-][n+]1cccc(CO)c1`, the Potency result was “inactive”.

On to `CCCCCC(=O)OCCc1ccccc1`, for which the Potency entry is “inactive”.

`CC(=O)NC(=O)c1ccccc1O`: the Potency entry was “inactive”.

For the molecule `COc1cc(C(=O)OC(COCCC(C)C)CN2CCOCC2)cc(OC)c1OC` (stereo unspecified), the Potency result is “inactive”.

Consider `CO[Si](C)(OC)c1ccccc1`, for which the Potency result is “inactive”.

`C=COC(=O)C(C)(CC)CCC(C)C` (stereo unspecified): the Potency entry is “inactive”.

With `C=C[Si](OC(C)=O)(OC(C)=O)OC(C)=O`, the Potency entry is “inactive”.

Take `COc1c(N2CCNC(C)C2)c(F)cc2c(=O)c(C(=O)O)cn(C3CC3)c12` (stereo unspecified): the Potency entry was “inactive”.

In the case of `CC1(C)OC[C@@H](COC(=O)CCc2ccc(OC[C@@H](O)CNCCNC(=O)N3CCOCC3)cc2)O1`, the Potency entry is “inactive”.

Turning to `C=CC(C)(CCC=C(C)C)OC(=O)CC` (stereo unspecified), the Potency entry was “inactive”.

Regarding `c1ccc(Cc2ccccc2)cc1`, the Potency entry was “inactive”.

Take `CC(C)(C#N)Nc1nc(Cl)nc(NC2CC2)n1`: the Potency entry was “inactive”.

With `C=C(C)C(=O)OCC1CCCO1` (stereo unspecified), the Potency entry was “inactive”.

Turning to `CC(=O)Nc1ccc(OCC(O)CNC(C)C)cc1` (stereo unspecified), the Potency entry was “inactive”.

`CN(C)[C@@H]1C(=O)C(C(=O)NCN2CCCC2)=C(O)[C@@]2(O)C(=O)C3=C(O)c4c(O)cccc4[C@@](C)(O)C3C[C@@H]12` (stereo partly specified): the Potency result is “inactive”.

As for `COc1cc(C(=O)NCc2ccc(OCCN(C)C)cc2)cc(OC)c1OC`, the Potency entry is “inactive”.

For the molecule `CCCC(C)C(=O)OCC` (stereo unspecified), the Potency result was “inactive”.

`CCCCOC(=O)CCC(C)=O`: the Potency entry is “inactive”.

For `CC(C#N)(CCC(=O)O)N=NC(C)(C#N)CCC(=O)O` (stereo unspecified), the Potency entry is “inactive”.

On to `O=S(=O)(O)c1cccc2ccccc12`, for which the Potency result is “inactive”.

As for `CN(C)C(=O)Oc1cccc([N+](C)(C)C)c1`, the Potency result is “inactive”.

`CC(=O)N[C@H]1[C@H]([C@H](O)[C@H](O)CO)OC(C(=O)O)=C[C@@H]1N=C(N)N`: the Potency entry is “inactive”.

In the case of `CCN[C@@H]1C[C@H](N)[C@@H](OC2OC(CN)=CCC2N)[C@H](O)[C@H]1O[C@H]1OC[C@](C)(O)[C@H](NC)[C@H]1O` (stereo partly specified), the activity change, negative = cytotoxicity was 1.73% [at 0.349 µM] (inactive).

Take `C=CC(=O)OCCCl`: the Potency result was “inactive”.

As for `CCCc1nn(C)c2c(=O)[nH]c(-c3cc(S(=O)(=O)N4CCN(C)CC4)ccc3OCC)nc12`, the Potency entry is “inactive”.

For `C[N+]12CCC(CC1)C(OC(=O)C(O)(c1ccccc1)c1ccccc1)C2` (stereo unspecified), the Potency result was “inactive”.
